Screening data (PubChem BioAssay)
A selection: hits, their analogues and other compounds. The true share with any hit is near 2.8%.
PAX8 reporter – inhibitors of PAX8-driven TPO luciferase reporter, primary screen, RMG-I cells, single concentration; SteadyGlo, 24 h; hit rate 1.2% among 360,000; inhibition, % at 12.6 µM; AID 652154, 2013;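 active = mean replicate inhibition at least 60% with every replicate also reaching 60%; inconclusive = only one of the two criteria is met; inactive = mean below 60% and not all replicates reaching 60%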;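 also: luciferase light reporting Pax8 driven TPO promoter activity; plate controls were median of neutral control wells for no effect and mitoxantrone controls for full effect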
Shn3 3UTR inh – reduction of Shn3 3'UTR firefly luciferase signal, primary screen, Schnurri-3 inhibitor project, cell-based, Clone20 osteoblasts, set 2 | Clone20 osteoblast Shn3 3'UTR firefly luciferase, 24 h | hit rate 0.52% among 360,000 | inhibition, % at 12.5 µM;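 active = mean inhibition of at least 75% with every replicate also reaching 75%; inconclusive = mean inhibition at least 75% but some replicate below; inactive = mean inhibition below 75%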;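 also: 0% = median of neutral control wells and 100% = pilot-screen positive control compound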
HIF-2a inh – HIF-2a reporter inhibitors, primary screen, luminescence, 786-0 RCC cells; 786-0 RCC cells HIF-2a reporter, luciferase luminescence, overnight; inhibition, % at 18.8 µM; hit rate 0.72% among 360,000; AID 624352, 2012;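 active = inhibition of the luminescence signal of 40% or more relative to plate controls, in a single-dose primary screen at 18.75 µM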
Peg3 promoter – Peg3 promoter-driven luciferase inhibitors, primary screen, cell-based, HeLa, luciferase luminescence; hit rate 1.7% among 360,000; inhibition, % at 20 µM; HeLa PEG-Prom luciferase reporter, overnight;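 active = inhibition of at least 50% at 20 µM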
TRPM1 prom inh – inhibitors of MITF-dependent TRPM1 promoter reporter, primary screen, cell-based, SK-MEL-5, single point, luciferase; SK-MEL-5 TRPM1 promoter luciferase, 24 h; inhibition, % at 12.5 µM; hit rate 0.83% among 330,000; AID 488899, 2010;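 active = mean inhibition across replicates of 60% or more, whatever share of single replicates reaches that level; inconclusive = some that reach 60%, reason not given; inactive = mean inhibition across replicates below 60%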
LMP1 NFkB inh – EBV LMP1-driven NF-kappaB luciferase reporter inhibitors, primary screen, cell-based, luminescence, single point. LMP1-induced NF-kappaB luciferase reporter cells. inhibition, % at 12.5 µM. hit rate 0.69% among 350,000; in the data active = inhibition above about 41%; inconclusive = no clear call, values can overlap the other calls;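 also: 0% = neutral control wells and 100% = reference inhibitor control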
The depositor's hits bear a star; ? = inconclusive; nt = no result shown.

SMILES | PAX8 reporter | Shn3 3UTR inh | HIF-2a inh | Peg3 promoter | TRPM1 prom inh | LMP1 NFkB inh
O=C(Nc1ccc(F)cc1)Nc1ccc(N2CCCC2)c(S(=O)(=O)Nc2ccccc2Cl)c1 | 88* | 78 | -15 | 42 | 75* | 14
Cc1cc(F)ccc1S(=O)(=O)Nc1ccccc1C(=O)Nc1ncn[nH]1 | nt | 6 | 16 | 29 | -3 | 2
Cc1ccc(S(=O)(=O)N2CCCCC2)cc1NS(=O)(=O)c1ccccc1F | 11 | 95* | 7 | 0 | 6 | 7
CC(=O)c1cccc(-c2cnc3c(NC=O)cc(-c4ccccc4)cn23)c1 | 10 | -19 | -25 | 17 | nt | nt
CCC(=O)N1C[C@H](O)COC[C@H]2O[C@@H](CC(=O)NCc3cc(F)cc(F)c3)CC[C@@H]21 | 1 | nt | nt | nt | nt | nt
CCOC(=O)c1c(CSc2ccccc2)n(C)c2cc(Br)c(OCC(O)CNC(CO)(CO)CO)cc12 (stereo not given) | -1 | 0 | 34 | 97* | 90* | 2
Cc1ccc(-c2nc3cccnc3o2)cc1NC(=O)COc1ccc(Cl)cc1C | 24 | -2 | 9 | 35 | 6 | -24
CC(=O)N(C1=C(N)C(=O)c2ccccc2C1=O)c1ccccc1 | 13 | 25 | 17 | 28 | 65* | -1
C[C@H](NC(=O)C[C@@H]1CC[C@@H](NC(=O)Nc2ccc3c(c2)OCO3)[C@H](CO)O1)c1ccccc1 | -13 | nt | nt | nt | nt | nt
N#C/C(=C\c1ccc2c(c1)OCCO2)C(=O)NC1CCCCC1 | 100* | -27 | -28 | -115 | -7 | 9
Cc1[nH]c2ccccc2c1C1=CC(=O)C=CC1=O | 21 | 66 | 16 | 76* | 56 | -8
O=S(=O)(c1ccccc1F)N1CCCCN2[C@H](C1)[C@H](c1ccc(-c3cncnc3)cc1)[C@@H]2CO | 1 | nt | nt | nt | nt | nt
C[C@H](CO)N1C[C@H](C)[C@@H](CN(C)CC2CC2)Oc2c(NC(=O)Nc3cccc4ccccc34)cccc2C1=O | 16 | nt | nt | nt | nt | nt
CC1=C(SCc2ccccc2)C(=O)c2ccccc2C1=O | 64* | 78 | 29 | 85* | 70* | -1
CN(C)c1ccc2c(c1)[C@H]1C[C@@H](CC(=O)NCc3ccccc3)O[C@@H](CO)[C@H]1O2 | 2 | nt | nt | nt | nt | nt
Cc1cc(C)c(S(=O)(=O)Nc2nnc(CC(C)C)s2)c(C)c1 | -19 | 19 | 8 | 4 | -6 | 82*
CN(C)C(=O)c1cccc(-c2ccc(C3[C@@H]4CN(C(=O)c5ccccn5)C[C@H]3N4)cc2)c1 (stereo not given in full) | -6 | nt | nt | nt | nt | nt
COc1ccc(-c2ccc3c(c2)[C@H]2[C@H](CCN2S(=O)(=O)c2ccc(OC)cc2)[C@@H](CO)N3C)cc1 | 79* | nt | nt | nt | nt | nt
O=C1CC(SC(=NCc2ccc3c(c2)OCO3)Nc2ccccc2)C(=O)N1 (stereo not given) | nt | -10 | -27 | -15 | -4 | 55*
C[C@@H]1CN([C@@H](C)CO)C(=O)c2cc(NC(=O)c3ccncc3)ccc2O[C@@H](C)CCCCO[C@@H]1CN(C)C(=O)CCC(F)(F)F | -5 | nt | nt | nt | nt | nt
C[C@@H]1CN([C@@H](C)CO)C(=O)Cc2cc(NC(=O)Cc3ccccc3)ccc2O[C@H]1CN(C)Cc1ccc(C(F)(F)F)cc1 | 70* | nt | nt | nt | nt | nt
COc1cccc(C(=O)Nc2cc(C)on2)c1 | -140 | -45 | -169 | -151 | nt | -6
CC(Cl)=CCn1c(NCCc2ccccc2)nc2c1c(=O)n(C)c(=O)n2C | 0 | 92* | -22 | 12 | nt | nt
CN(C)c1ccc(C=c2c3cc([N+](=O)[O-])ccc3n3c2cc(-c2ccccc2)[n+]3C)cc1 | 114* | 86* | 75* | 106* | 95* | 18
Cc1c(CCO)c(=O)n2n1CCCC2 | -13 | -20 | 6 | -8 | -2 | 52*
